Calls of active or inactive are those of the source. How the source made its calls: active means hit-call score of the fitted dose curve at least 0.9, where 1 is the maximum; inactive means score below 0.9.
assay: APR_HepG2_MicrotubuleCSK_72hr: Apredica 72-hour HepG2 Assay for Microtubule CSK Stabilty (AID 2282919); details: HepG2 microtubule cytoskeleton, high-content imaging, actives raise or lower the signal
Procedure: APR_HepG2_72hr is a cell-based, multiplexed-readout assay that uses HepG2, a human liver cell line, with measurements taken at 72 hours after chemical dosing in a 384-well plate.APR_HepG2_MicrotubuleCSK_72hr is one of 10 assay component(s) measured or calculated from the APR_HepG2_72hr assay. It is designed to make measurements of protein conformation, a form of conformation reporter, as detected with fluorescence intensity signals by HCS Fluorescent Imaging technology.Data from the assay component APR_HepG2_MicrotubuleCSK_72hr was analyzed into 1 assay endpoint. This assay endpoint, APR_HepG2_MicrotubuleCSK_72hr, was analyzed with bidirectional fitting relative to DMSO as the negative control and baseline of activity. Using a type of conformation reporter, measures of protein for gain or loss-of-signal activity can be used to understand the signaling at the cellular-level. Furthermore, this assay endpoint can be referred to as a primary readout, because this assay has produced multiple assay endpoints where this one serves a signaling function. To generalize the intended target to other relatable targets, this assay endpoint is annotated to the cell morphology intended target family, where the subfamily is cell conformation.
Cells were treated with dimethyl sulfoxide (DMSO) as a solvent control at a final concentration of 0.5% v/v or with compounds in DMSO with a resulting final DMSO concentration of 0.5% v/v. Compound treatment was done at concentrations of 0.39, 0.78, 1.56, 3.12, 6.24, 12.5, 25, 50, 100, and 200 uM in duplicate on each plate. Cells were treated with compounds for 1, 24, or 72 hr. Carbonyl […] m-chloro-phenylhydrazone (CCCP) and taxol were used as positive controls for mitochondrial function and cytoskeletal stability, respectively; DMSO served as the negative control for this experiment. Cells were fixed by the direct addition of 50 uL formaldehyde in Hank's Balanced Salt Solution (HBSS) to a final concentration of 3.7%. After incubation in the fixation medium for 30 min at room temperature (293-298 K), cells were rinsed twice with HBSS and treated with cell permeabilization buffer (16 uL of 0.5% Triton X-100) for 10 min at room temperature (293-298 K) before labeling. For mitochondrial membrane potential and mitochondrial measurements, pre-fixed cells were incubated with 50 uL of MitoTracker Red CMXRos (Invitrogen) at a concentration of 250 nM for 30 min before fixation. In the remaining cases, post-fixed cells were labeled by incubation with a multiplexed mixture of primary antibodies in HBSS for 60 min at room temperature (293-298 K) to detect immunoreactivity of c-Jun (1:500), phospho-histone H3 (1:100), phospho-histone H2A.x (1:200), p53 (1:400), alpha-tubulin (1:200) and Hoechst 33342 (2 ug/mL). Cells were labeled for multiplexed imaging on two separate plates: a) Hoechst 33342, MitoTracker Red, phospho-histone H3, and alpha-tubulin, and b) Hoechst 33342, phospho-histone H2A.x, and c-Jun. A final rinse with HBSS (50 uL) was performed before analysis. The primary and secondary antibodies for the proteins were phospho-histone H3 (rabbit anti-phospho-histone H3 and FITC-donkey anti-rabbit IgG), phospho-histone H2A.x (mouse anti-phospho-histone H2A.x and FITC-donkey anti-mouse IgG), c-Jun (rabbit anti-phospho-c-Jun and Cy3-donkey anti-rabbit IgG), p53 (sheep anti-p53 and Cy5-donkey anti-sheep IgG), alpha-tubulin (mouse anti-alpha-tubulin and Cy5-donkey anti-mouse IgG). These antibodies are available as the CellCiphr HepG2 assay kit (Millipore).Digital images of each well were captured using a Cellomics ArrayScan VTI (Thermo Scientific Cellomics) (0.8 NA objective, 0.63x optical coupler, and XF-93 filter set) at 20x magnification. The images were acquired using the autofocus feature of the ArrayScan instrument, which entails the following steps. First, the camera focuses on channel 1 (Hoechst 33342), where nuclei are identified. Second, a Z offset of 1 um is used for capturing mitochondria (MitoTracker Red). […]

| SMILES | outcome | AC50 |
| --- | --- | --- |
| Nc1ccc(S(=O)(=O)c2ccc(N)cc2)cc1 | inactive | – |
| CCCc1cc(=O)[nH]c(=S)[nH]1 | inactive | – |
| COC(=O)c1ccc(O)cc1 | inactive | – |
| CN1CCN(Cc2cc(-c3ccc4[nH]c(=O)oc4c3)co2)[C@@H](c2ccc(F)cc2)C1 | – | 73.2 µM (active) |
| CCCCCCCCCCO | inactive | – |
| Cc1ccc(Cl)cc1 | inactive | – |
| CCCCC(CC)COC(=O)CC(C(=O)OCC(CC)CCCC)S(=O)(=O)O (stereo not given) | inactive | – |
| CCNc1cccc(C)c1 | inactive | – |
| COCCOCCOC | inactive | – |
| Cc1cccc(C)c1O | inactive | – |
| O=c1c(O)c(-c2ccc(O)c(O)c2)oc2cc(O)cc(O)c12 | inactive | – |
| Cc1cc(NC(=O)C(=O)O)cc(C)c1Oc1ccc(O)c2c1CCC2 | inactive | – |
| CN1CCCC1=O | inactive | – |
| CC(=O)C(C)=CC1C(C)=CCCC1(C)C (stereo not given) | inactive | – |
| CCOC(=O)C(C)(C)Oc1ccc(Cl)cc1 | inactive | – |
| CC(=O)OCCOCCOCCOC(C)=O | inactive | – |
| CCCCCCCCCCCCCCCC | inactive | – |
| CCCCCCCC=O | inactive | – |
| CN[C@H]1CC[C@@H](c2ccc(Cl)c(Cl)c2)c2ccc(S(N)(=O)=O)cc21 | – | 12.1 µM (active) |
| CCc1c(C(=O)NN2CCCCC2)nn(-c2ccc(Cl)cc2Cl)c1-c1ccc(Br)cc1 | – | 30 µM (active) |

| SMILES | outcome | AC50 |
| --- | --- | --- |
| Cc1cccc([N+](=O)[O-])c1C | inactive | – |
| CCCCc1ccc2c(n1)[C@@H](c1ccc(OC)cc1C[C@H](C)C(=O)O)[C@H](C(=O)O)[C@H]2c1ccc2c(c1)OCO2 | inactive | – |
| CCCCCCCCCCCC(=O)OC | inactive | – |
| Nc1ccccc1N | inactive | – |
| CC(=O)Oc1ccccc1C(=O)O | inactive | – |
| CNC(=O)[C@H]1O[C@@H](n2cnc3c(NCc4cc(Cl)ccc4OCc4cc(C)no4)ncnc32)[C@H](O)[C@@H]1N | inactive | – |
| O=c1[nH]cc(F)c(=O)[nH]1 | inactive | – |
| Oc1ccc2c(c1)OC[C@@H](N1CCC(O)(c3ccc(F)cc3)CC1)[C@H]2O | inactive | – |
| C[Si]1(C)O[Si](C)(C)O[Si](C)(C)O[Si](C)(C)O1 | inactive | – |
| Cc1ccc(C(C)C)c(O)c1 | inactive | – |
| CCCCOC(=O)CCCCCCCCC(=O)OCCCC | inactive | – |
| Cc1cccc(Nc2cc(Cl)nc(SCC(=O)O)n2)c1C | inactive | – |
| COc1cc(-c2nc(NC(=O)c3cc4cc(C)cc(C)c4n3CC(=O)O)sc2CCC2CCCCC2)c(OC)cc1Cl | – | 25.2 µM (active) |
| Nc1nc(N)c2nc(CNc3ccc(C(=O)N[C@@H](CCC(=O)O)C(=O)O)cc3)cnc2n1 | inactive | – |
| Cc1nc(C)nc(N2C[C@@H](C)N(c3ccnc([C@@H](C)O)n3)[C@@H](C)C2)n1 | inactive | – |
| CCCCN(CCCC)CCCC | inactive | – |
| CC(C)c1ccc(C(=O)N=C(N)N)cc1S(C)(=O)=O | inactive | – |
| CCCCCC(=O)O | inactive | – |
| COc1ccc2c(c1)c(CC(=O)O)c(C)n2C(=O)c1ccc(Cl)cc1 | inactive | – |
| CC(CO)OC(C)CO (stereo not given) (tested in a mixture with another compound) | inactive | – |

Reference: PubChem BioAssay (EPA / NIEHS)
